# Experimental data published in PubChem BioAssay (NCI).
# Compounds without any hit were thinned out: in the full panel of roughly 83,000, 20% have a hit.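 For each line, cells grew in 96-well plates with the test compound present at a single concentration for 48 hours.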 Unmarked numbers belong to inactive results. The source made the active and inactive calls. The calls were made as follows: active = growth percent below 10; inactive = the rest.
# Columns and labels:
# Test in all cases: NCI-60 one-dose screen, 48 h (100 = growth as untreated, 0 = no growth, -100 = all killed)
# Conditions in all cases: 10 µM unless noted
# MOLT-4 leukemia = tested on: MOLT-4 leukemia
# SR leukemia = tested on: SR leukemia
# RPMI-8226 leukemia = tested on: RPMI-8226 leukemia
# OVCAR-8 ovarian = tested on: OVCAR-8 ovarian
# OVCAR-5 ovarian = tested on: OVCAR-5 ovarian
# OVCAR-4 ovarian = tested on: OVCAR-4 ovarian
# SK-OV-3 ovarian = tested on: SK-OV-3 ovarian
# IGROV1 ovarian = tested on: IGROV1 ovarian
# OVCAR-3 ovarian = tested on: OVCAR-3 ovarian
# HS 578T breast = tested on: HS 578T breast
# NCI/ADR-RES ovarian = tested on: NCI/ADR-RES ovarian
# T-47D breast = tested on: T-47D breast
# BT-549 breast = tested on: BT-549 breast
# MDA-MB-435 melanoma = tested on: MDA-MB-435 melanoma
# SW-620 colon = tested on: SW-620 colon
# HCT-116 colon = tested on: HCT-116 colon
# HCC-2998 colon = tested on: HCC-2998 colon
# KM12 colon = tested on: KM12 colon
# MCF7 breast = tested on: MCF7 breast
Structure (SMILES),growth (MOLT-4 leukemia),growth (SR leukemia),growth (RPMI-8226 leukemia),growth (OVCAR-8 ovarian),growth (OVCAR-5 ovarian),growth (OVCAR-4 ovarian),growth (SK-OV-3 ovarian),growth (IGROV1 ovarian),growth (OVCAR-3 ovarian),growth (HS 578T breast),growth (NCI/ADR-RES ovarian),growth (T-47D breast),growth (BT-549 breast),growth (MDA-MB-435 melanoma),growth (SW-620 colon),growth (HCT-116 colon),growth (HCC-2998 colon),growth (KM12 colon),growth (MCF7 breast) [%]
COC(=O)[C@@H](C[C@H](Cc1ccccc1)NC(=O)c1csc([C@@H](C[C@H](C(C)C)N(C)C(=O)[C@@H](NC(=O)[C@H]2CCCCN2C)C(C)C)OC(C)=O)n1)NC(=O)OCc1ccccc1,11.8% [9.5 µM],-23.3% [9.5 µM] (active),-9.01% [9.5 µM] (active),13.3% [9.5 µM],42.2% [9.5 µM],46.2% [9.5 µM],12.4% [9.5 µM],13.2% [9.5 µM],-23.7% [9.5 µM] (active),12.9% [9.5 µM],13.9% [9.5 µM],78.8% [9.5 µM],-28% [9.5 µM] (active),-36% [9.5 µM] (active),26.1% [9.5 µM],1.64% [9.5 µM] (active),19.5% [9.5 µM],1.08% [9.5 µM] (active),
Cc1ccc(S(=O)(=O)F)cc1C(=O)O,99.6%,103%,100%,116%,102%,110%,88.3%,102%,109%,112%,105%,91.6%,111%,86.9%,109%,111%,108%,109%,
COc1cc(C=Nc2cc(Cl)cc(Cl)c2)ccc1N(CCCl)CCCl,58.9%,41.2%,75%,90.5%,105%,99.5%,91.1%,56.7%,91.1%,93.5%,85.2%,95.4%,85.4%,95.5%,75.5%,90.4%,,51.1%,84.2
CCOC(=O)N[C@H]1CCc2c(Br)c(OC)c(OC)c(OC)c2-c2ccc(SC)c(=O)cc21,5.92% (active),-5.77% (active),-6.15% (active),20.2%,32.5%,5.73% (active),52.1%,12.1%,-29.4% (active),-1.62% (active),11.8%,42.6%,3.55% (active),-54.2% (active),16.7%,-5.72% (active),14.6%,-8.71% (active),
CCn1c2ccccc2c2cc(C(=O)c3cccc4c3CCCN4)ccc21,104%,95.3%,112%,113%,99%,101%,106%,110%,103%,92.1%,92.7%,104%,98.1%,97.6%,96.1%,105%,,94.9%,96.5
O=C(CCCCCNC1=CC(=O)c2ccccc2C1=O)NCCC[Te]c1ccccc1,29.7%,38.3%,10.5%,8.94% (active),-37% (active),-44.8% (active),-39.6% (active),-24% (active),-43.8% (active),-9.34% (active),-0.191% (active),-60.5% (active),-27.7% (active),-15.5% (active),-7.07% (active),-51% (active),-48.7% (active),-41.6% (active),
COC(=O)[C@@H](C)C[C@H](Cc1ccccc1)NC(=O)c1csc([C@@H](C[C@H](C(C)C)N(C)C(=O)[C@@H](NC(=O)[C@H]2CCCCN2C)C2CCCCC2)OC(C)=O)n1,3.17% (active),4.79% (active),4.31% (active),14.6%,23.1%,36.7%,-1.95% (active),22.3%,-21.5% (active),-6.6% (active),10.6%,39.1%,,-47.6% (active),19.1%,-22.1% (active),10.3%,2.88% (active),18.3
C/C(=C\c1cc(C(F)(F)F)nn1CCNC(=O)OC(C)(C)C)[C@@H]1C[C@@H]2O[C@]2(C)CCC[C@H](C)[C@H](O)[C@@H](C)C(=O)C(C)(C)[C@@H](O)CC(=O)O1,25.1%,28.1%,22.9%,61.8%,68.7%,71.4%,86.3%,49.2%,30.8%,61.3%,28%,57.8%,73.2%,-27.6% (active),34.7%,23.3%,57.3%,20.3%,
CC(=O)O[C@H](C[C@H](C(C)C)N(C)C(=O)[C@@H](NC(=O)[C@H]1CCCCN1C)C(C)C)c1cccc(C(=O)N[C@@H](Cc2ccccc2)C[C@H](C)C(=O)O)n1,9.11% (active),6.32% (active),19.7%,1.57% (active),32.5%,41.9%,23.3%,24%,-50.3% (active),9.57% (active),8.24% (active),47.7%,-8.23% (active),-37.7% (active),23.7%,2.75% (active),,4.91% (active),
CC(=O)O[C@@H]1CC[C@]2(C)[C@H]3CC[C@]4(C)C(=O)CC[C@H]4[C@@H]3C[C@@H]3SC(N)=N[C@@]32C1,45.6%,31.7%,48.4%,76.8%,98.7%,84%,79.1%,67.3%,36.2%,54.5%,44%,65.8%,,2.34% (active),44.1%,32.7%,82.1%,33.1%,32.6
COC(=O)C12CC(NC(=O)c3csc([C@@H](C[C@H](C(C)C)N(C)C(=O)[C@@H](NC(=O)[C@H]4CCCCN4C)C4CC4)OC(C)=O)n3)(C1)C2,15.9%,17.5%,22.9%,19.3%,35.7%,43.5%,3% (active),29.5%,-25.2% (active),33.1%,43.7%,43.4%,,-40.9% (active),25.4%,1.78% (active),21.8%,1.43% (active),19.2
CC(C)[C@@H]1NC(=O)[C@]2(C)CSC(=N2)c2csc(n2)CNC(=O)C[C@@H](/C=C/CCS)OC1=O,7.47% (active),12%,-15.4% (active),-11.9% (active),25%,27.7%,-12.6% (active),0.877% (active),-21.3% (active),7.81% (active),52%,-17.9% (active),41.7%,5.9% (active),1.33% (active),-34.8% (active),-48% (active),1.21% (active),
CC[C@H](C)[C@H](NC(=O)[C@H]1CCCCN1C)C(=O)N(C)[C@H](C[C@@H](OC(C)=O)c1cccc(C(=O)N[C@@H](Cc2ccccc2)C[C@H](C)C(=O)O)n1)C(C)C,17.8%,18%,22.7%,17.7%,52%,34.7%,8.71% (active),25.7%,-27.7% (active),28.1%,15.6%,66.8%,,-48.8% (active),28.3%,-0.292% (active),17.1%,-6.52% (active),14.7
C[S+]1C=Cc2ccccc2C1c1ccc(Cl)cc1 (stereo not given),85.7%,93.4%,40.8%,95.2%,118%,66.5%,116%,-85.2% (active),89.8%,77.7%,101%,89.9%,,75%,112%,81.6%,103%,1.91% (active),84.5
COC(=O)[C@@H](C)C[C@H](Cc1ccccc1)NC(=O)c1csc([C@@H](C[C@H](C(C)C)N(C)C(=O)[C@H](C)NC(=O)[C@H]2CCCN2C)OC(C)=O)n1,42.6%,14.1%,9.55% (active),58.3%,110%,88.9%,73.2%,58.1%,17.9%,17.6%,92.4%,50.9%,36.9%,-27.1% (active),28.5%,,62.8%,30.7%,
CCCCN1CCCC[C@@H]1C(=O)N[C@H](C(=O)N(C)[C@H](C[C@@H](OC(C)=O)c1nc(C(=O)NC2CCC(C(=O)OC)CC2)cs1)C(C)C)C(C)C (stereo not given in full),19.2%,20.4%,16.8%,24.6%,57%,52.2%,23.9%,39.5%,-29.5% (active),14.5%,41.2%,27.4%,40.1%,-43.9% (active),19.5%,14%,,24.6%,
